Records with an inconclusive call do not appear. A number with no mark means an inactive call. The source made the active and inactive calls. Calls follow the shape of the dose curve; as a rule, active = well fitted cell-killing curve with a large enough effect in the repeat runs; inconclusive = weak or mixed curves, or effect the other way; inactive = flat fitted curve, though single readings scatter.
Assay: qHTS assay to identify small molecule antagonists of the estrogen receptor alpha (ER-alpha) signaling pathway using the BG1 cell line - cell viability counter screen (AID 743081);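 also: compound given together with 17beta-estradiol as the ER stimulus; nearly all actives have a fitted effect of over 45% in size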
Conditions: BG1Luc4E2 viability, CellTiter-Fluor, 22 h; series mostly up to 70.3 µM; activity change, negative = cytotoxicity: at the top concentration
% is scaled to controls: 0 for no effect and ±100 for the full control effect.

Row | Compound | activity change, negative = cytotoxicity | outcome
1 | O=C(O)c1ccccc1C(=O)OCc1ccccc1 | -6.54% | –
2 | Cc1ccc2c(c1)c1c3n2CCNC3CCC1 (stereo not given) | -19% | –
3 | O=C(O)c1ccccc1C(=O)Nc1ccc(S(=O)(=O)Nc2nccs2)cc1 | 4.59% | –
4 | C[C@H](CCC(=O)O)[C@H]1CC[C@H]2[C@@H]3[C@H](O)C[C@@H]4C[C@H](O)CC[C@]4(C)[C@H]3C[C@H](O)[C@]12C | -4.92% | –
5 | CC(CC(=O)O)CC(C)(C)C (stereo not given) | 0.137% | –
6 | CCCOCCOCCOCCO | 9.91% | –
7 | COc1ccc(/C=N/NC(=O)c2ccncc2)cc1OC | 5.06% | –
8 | C1=C\CC/C=C\CC/1 | 0.33% [at 95 µM] | –
9 | O=C(O)/C=C/c1ccccc1 | – | inactive
10 | Cn1c(=O)c2c(ncn2CC2OCCO2)n(C)c1=O | 6.97% | –
11 | Nc1ccc(S(=O)(=O)Nc2ccccn2)cc1 | -7.19% [at 32.5 µM] | –
12 | O=S(=O)(O)CCO | 3.73% [at 95 µM] | –
13 | CCN(CCC#N)c1ccccc1 | 1.33% | –
14 | CC(=O)OCCCc1ccccc1 | 8.47% | –
15 | CCCCCC(=O)OCC | -0.476% | –
16 | COCC(=O)Nc1c(I)c(C(=O)NCC(O)CO)c(I)c(C(=O)N(C)CC(O)CO)c1I (stereo not given) | 1.55% [at 32.5 µM] | –
17 | CCCCCCCCCOCC1CO1 (stereo not given) | -0.0406% [at 95 µM] | –
18 | O=C1NC2NC(=O)NC2N1 (stereo not given) | -0.286% | –
19 | COc1cc2c3cc1Oc1cc(ccc1O)C[C@@H]1c4c(cc(OC)c(O)c4Oc4ccc(cc4)C[C@@H]3N(C)CC2)CC[N+]1(C)C | 0.738% | –
20 | COCCOCCOCCOC | 0.155% | –
21 | CN(C)CCOCCN(C)CCO | 4.88% | –
22 | CCc1nccnc1C | 18.9% | –
23 | SCCSCCS | 2.9% | –
24 | C=C(C)C(=O)OCCCCCCOC(=O)C(=C)C | -1.23% | –
25 | Nc1cc(Cl)cc(S(=O)(=O)O)c1O | -16.3% [at 95 µM] | –
